In PubChem BioAssay (Tox21):
Activity calls are given as the source filed them. Calls follow the shape of the dose curve; as a rule, active = well fitted curve in the direction sought with a large enough effect in the repeat runs; inconclusive = weak or mixed curves; inactive = flat fitted curve, though single readings scatter.

Assay: qHTS assay to test for compound auto fluorescence at 460 nm (blue) in HepG2 cells (AID 720687)
Details: autofluorescence 405/460 nm, 1 h; series mostly up to 91.3 µM; fluorescence, % of fluorescent control: at the top concentration
From the text: U.S. Tox21 Program National Center for Advancing Translational Sciences [NCATS] NIH Chemical Genomics Center [NCGC] U.S. Environmental Protection Agency [EPA] National Institutes of Environmental Health Sciences [NIEHS] National Toxicology Program [NTP] U.S. Food and Drug Administration [FDA] Tox21 Assay Overview: Compound auto fluorescence often interferes with screening of the compound library against various biological targets and signaling pathways. Some of these compounds may have fluorophoric properties. Such properties may interfere with the assay outputs resulting in false positives and/or negatives. To decrease such complications and ensure the compound activities are relevant in terms of biological response, the Tox21 10K compound library was screened for auto fluorescence. From the fluorophores used as reporter signals in our screening assays, the auto fluorescence equivalencies of compounds against three fluorophores have been evaluated: Triamterene, Fluorescein and Rose Bengal sodium for blue, green and red fluorescence, respectively. The fluorescence intensities were measured using Excitation/Emission wavelengths at 405/460nm, 485/535nm and 540/590nm for blue, green and red labels, respectively. This assay includes the blue fluorescence data.
Tox21 Assay Protocol Summary: 2,000 HepG2 cells in 5 uL of culture medium (MEM containing 10% FBS) per well were dispensed into black wall/clear bottom 1536-well plates using a Multidrop Combi Dispenser (ThermoFisher Scientific, Waltham, MA). The assay plates were incubated overnight at 37 C to allow cell attachment to the well bottom, followed by the transfer of 23 nL compound or DMSO vehicle by a pintool work station (Kalypsys , San Diego, CA). After the assay plates were incubated for 1 hr at 37 C and 5% CO2, fluorescence intensities in the assay plates were measured by an Envision (PerkinElmer, Shelton, CT) plate reader using three labels for measuring blue, green and red fluorescence at […] 460, 535 and 590 nm respectively.
% is scaled to controls: 0 for no effect and ±100 for the full control effect.

Which “fluorescence, % of fluorescent control” value does the source give for `O=C(NC(Cc1cc(=O)[nH]c2ccccc12)C(=O)O)c1ccc(Cl)cc1` (stereo not given) here?
Its value is -0.12% [at 46 µM] (inactive).

For `CC(C)C(O)C(C)(C)CO` (stereo not given), which “fluorescence, % of fluorescent control” value is on record?
Its value is -0.0978% [at 95.7 µM] (inactive).

With `FC(F)(F)C(F)(F)C(F)(F)C(F)(F)CCI` as the compound, how does the “fluorescence, % of fluorescent control” value read?
Its value is 0.0402% [at 46 µM] (inactive).

For `O=C(O)CCC(=O)c1ccc(-c2ccccc2)cc1`, which fluorescence, % of fluorescent control is on record?
Its fluorescence, % of fluorescent control is -0.0799% [at 18.6 µM] (inactive).

For `COc1ccc2nc(S(=O)Cc3ncc(C)c(OC)c3C)[nH]c2c1` (stereo not given), which Potency is on record?
The Potency was “inactive”.

With `COc1cc(S(=O)(=O)Nc2ccccc2)c(OC)cc1N` as the compound, how does the “fluorescence, % of fluorescent control” value read?
The value was 0.0174% (inactive).

Which fluorescence, % of fluorescent control does the source give for `CCCCCCCCCCCCCCN(C)C` here?
Its fluorescence, % of fluorescent control is -0.0432% [at 18.6 µM] (inactive).

Which “fluorescence, % of fluorescent control” value does the source give for `CCN(CC)CCOc1ccccc1C(=O)CCc1ccccc1` here?
The value was -0.172% [at 46 µM] (inactive).

For `COc1cc(C(C)=O)ccc1OCCCN1CCC(c2noc3cc(F)ccc23)CC1`, which “fluorescence, % of fluorescent control” value is on record?
Its value is -0.0148% [at 46 µM] (inactive).

Which “fluorescence, % of fluorescent control” value does the source give for `COC(OC)OC` here?
The value was -0.0204% (inactive).

With `Cc1ccc2c(c1[N+](=O)[O-])C(=O)c1ccccc1C2=O` as the compound, how does the “fluorescence, % of fluorescent control” value read?
Its value is -0.115% [at 46 µM] (inactive).

Which “fluorescence, % of fluorescent control” value does the source give for `CCCc1nc2c(C)cc(-c3nc4ccccc4n3C)cc2n1Cc1ccc(-c2ccccc2C(=O)O)cc1` here?
The value was -0.0268% [at 46 µM] (inactive).

Which “fluorescence, % of fluorescent control” value does the source give for `O=C(O)CCC(=O)OC[C@@H](NC(=O)C(Cl)Cl)[C@H](O)c1ccc([N+](=O)[O-])cc1` here?
The value was -0.0183% [at 46 µM] (inactive).

For `ClC1=C(Cl)C1(Cl)Cl`, which “fluorescence, % of fluorescent control” value is on record?
Its value is -0.0068% [at 95.7 µM] (inactive).

Which “fluorescence, % of fluorescent control” value does the source give for `COC(CC(C)CCCC(C)(C)O)OC` (stereo not given) here?
Its value is 0.0101% (inactive).

With `O=C1OC[C@H](Cc2cccc(O)c2)[C@H]1Cc1cccc(O)c1` as the compound, how does the “fluorescence, % of fluorescent control” value read?
The value was 0.0329% [at 46 µM] (inactive).

For `C=C(C)C(=O)OCCC(F)(F)C(F)(F)C(F)(F)C(F)(F)C(F)(F)C(F)(F)F`, which “fluorescence, % of fluorescent control” value is on record?
Its value is 1.31% (inactive).

Which fluorescence, % of fluorescent control does the source give for `CC1=CC[C@@H]2C[C@H]1C2(C)C` here?
Its fluorescence, % of fluorescent control is -0.0004% [at 18.6 µM] (inactive).

For `Cc1ccc2c(c1)CCCN2`, which “fluorescence, % of fluorescent control” value is on record?
The value was 0.903% (inactive).

Which “fluorescence, % of fluorescent control” value does the source give for `C1CCCCC1` here?
The value was -0.081% [at 95.7 µM] (inactive).

With `CCCCCCCCCCCC(=O)OCC(O)CO` (stereo not given) as the compound, how does the Potency read?
The Potency was “inactive”.

Which “fluorescence, % of fluorescent control” value does the source give for `N[C@@H](Cc1cc(I)c(O)c(I)c1)C(=O)O` here?
The value was 0.377% [at 46 µM] (inactive).

For `O[C@@H](CNC[C@H](O)[C@H]1CCc2cc(F)ccc2O1)[C@@H]1CCc2cc(F)ccc2O1`, which “fluorescence, % of fluorescent control” value is on record?
Its value is -0.111% [at 46 µM] (inactive).

Which “fluorescence, % of fluorescent control” value does the source give for `CCCCCCCCCCCSCC(=O)O` here?
The value was 0.086% (inactive).

Which “fluorescence, % of fluorescent control” value does the source give for `OCC(CO)n1cnc(-c2ccc(F)cc2)c1-c1ccnc(Oc2ccccc2)n1` here?
Its value is -0.408% (inactive).

With `CCCCCCCC(=O)Oc1c(Br)cc(C#N)cc1Br` as the compound, how does the “fluorescence, % of fluorescent control” value read?
Its value is 0.0888% (inactive).

Which “fluorescence, % of fluorescent control” value does the source give for `CCCCC[C@H](O)/C=C/[C@H]1[C@H](O)CC(=O)[C@@H]1C/C=C\CCCC(=O)O` here?
Its value is 0.0448% [at 46 µM] (inactive).

Which “fluorescence, % of fluorescent control” value does the source give for `COc1cc(NS(=O)(=O)c2ccc(N)cc2)nc(C)n1` here?
Its value is 0.0605% [at 46 µM] (inactive).

For `Cc1c(C2(c3cc(Br)c(O)c(Br)c3C)OS(=O)(=O)c3ccccc32)cc(Br)c(O)c1Br`, which “fluorescence, % of fluorescent control” value is on record?
The value was -0.8% (inactive).

Which “fluorescence, % of fluorescent control” value does the source give for `Cc1ccccc1S(N)(=O)=O` here?
Its value is 0.0229% (inactive).

For `COC(=O)CC(C(C)=O)C(=O)OC` (stereo not given), which “fluorescence, % of fluorescent control” value is on record?
The value was -0.115% (inactive).

For `CC(C)CC(O)CC(C)C`, which “fluorescence, % of fluorescent control” value is on record?
Its value is 0.14% (inactive).

Which “fluorescence, % of fluorescent control” value does the source give for `CC(C)N=C=NC(C)C` here?
The value was -0.0291% (inactive).

For `CO[C@@H]1[C@@H](OC)[C@H](C)[C@@](O)(CC(=O)O)O[C@H]1[C@H](C)[C@H]1O[C@@]2(CC[C@@](C)([C@H]3CC[C@@](C)([C@@H]4O[C@@H]([C@H]5O[C@](C)(O)[C@H](C)C[C@@H]5C)C[C@@H]4OC4C[C@H](OC)[C@@H](OC)[C@H](C)O4)O3)O2)C[C@H](O)[C@H]1C` (stereo not given in full), which “fluorescence, % of fluorescent control” value is on record?
The value was 0.0356% [at 46 µM] (inactive).

For `C=C(C)c1ccccc1`, which “fluorescence, % of fluorescent control” value is on record?
Its value is 1.28% (inactive).

For `CC(O)Cn1cnc2c1c(=O)n(C)c(=O)n2C` (stereo not given), which fluorescence, % of fluorescent control is on record?
The fluorescence, % of fluorescent control was 0.0234% [at 18.6 µM] (inactive).

Which “fluorescence, % of fluorescent control” value does the source give for `NC(=O)CCCCC(N)=O` here?
Its value is -0.0026% (inactive).

For `CC(CN(CCN(CC(C)OCCO)CC(C)OCCO)CC(C)OCCO)OCCO` (stereo not given), which “fluorescence, % of fluorescent control” value is on record?
Its value is -0.0413% [at 95.7 µM] (inactive).

For `Cc1ccc(S(=O)(=O)NC(=O)NC2CCCCC2)cc1`, which “fluorescence, % of fluorescent control” value is on record?
The value was 0.0103% [at 46 µM] (inactive).

For `CC1CCCC(=O)C1=O` (stereo not given), which “fluorescence, % of fluorescent control” value is on record?
The value was -0.0008% (inactive).
